Compound activity (PubChem BioAssay)
Shown are actives, neighbours in structure and some others; about 19% of the full set was active somewhere.
S-ASM inh: Inhibitors of Secretory Acid Sphingomyelinase (S-ASM): qHTS; Sphingomyelin phosphodiesterase (Homo sapiens), P17405; placental ASM, HMU-PC fluorogenic substrate, 60 min; Potency, µM (doses to about 57.5 µM), for the others: at the highest dose activity change, negative = inhibition, hits mostly inhibitors; hit rate 0.006% among 340,000; AID 504937, 2011; note: potency is the fitted concentration of half-maximal effect
Target sequence (P17405 47-631 limits assumed): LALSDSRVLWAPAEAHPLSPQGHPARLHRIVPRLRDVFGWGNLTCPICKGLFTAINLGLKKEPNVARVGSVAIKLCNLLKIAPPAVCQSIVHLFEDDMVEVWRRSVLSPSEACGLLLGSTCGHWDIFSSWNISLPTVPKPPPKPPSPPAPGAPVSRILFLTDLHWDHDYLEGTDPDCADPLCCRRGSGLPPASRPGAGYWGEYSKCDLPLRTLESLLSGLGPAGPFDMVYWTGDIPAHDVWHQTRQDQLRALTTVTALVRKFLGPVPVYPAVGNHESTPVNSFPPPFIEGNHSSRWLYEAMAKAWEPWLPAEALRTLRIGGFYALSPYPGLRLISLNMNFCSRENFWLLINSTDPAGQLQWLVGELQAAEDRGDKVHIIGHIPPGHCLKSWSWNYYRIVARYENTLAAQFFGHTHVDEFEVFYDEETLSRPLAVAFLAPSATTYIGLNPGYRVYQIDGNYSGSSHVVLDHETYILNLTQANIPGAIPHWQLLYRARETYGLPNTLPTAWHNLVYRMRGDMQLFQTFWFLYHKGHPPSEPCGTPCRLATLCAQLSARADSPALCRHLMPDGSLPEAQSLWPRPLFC
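Human placenta-derived ASM enzyme was preincubated with compound for 10 minutes at room temperature, then given fluorogenic substrate HMU-PC0 (9 uM final) for 60 minutes at 37 °C; a pH 10 stop preceded fluorescence reading at Ex 386/Em 447 nm.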
HepG2 viability: qHTS for Inhibitors of TGF-b: Cytotox Counterscreen. hit rate 0.76% among 410,000. Potency, µM (highest dose often 46.1 µM), without a hit: at the top dose activity change, negative = cytotoxicity, hits mostly cytotoxic. AID 588856, 2011. HepG2 CAGA-GFP viability, ATP luminescence, 18 h; note: potency is the fitted concentration of half-maximal effect
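HepG2 CAGA-GFP cells (1000/well, DMEM with 1% FBS) received compound, then TGF-beta at 500 pg/mL final, and were incubated 18 hours at 37 degrees C. Viability was read by CellTiter-Glo luminescence. Media-only wells were set as complete cell-killing and DMSO as no toxicity.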
TDP1 cell noCPT: qHTS for Inhibitors of human tyrosyl-DNA phosphodiesterase 1 (TDP1): qHTS in cells in absence of CPT; DT40 Tdp1-/- hTDP1 cells, no CPT, ATP luminescence, 48 h; hit rate 15% among 420,000; Potency, µM (titrated, usually from 46.2 µM), for the others: top-dose activity change, negative = growth inhibition, actives largely listed as inhibitors; AID 686978, 2013; note: potency is the fitted concentration of half-maximal effect; % is set by controls: 0 for no effect and ±100 for the full control effect; nearly all actives have a fitted effect of over 55% in size
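Luminescent ATP content (CellTiter-Glo) served as the growth readout. Knockout chicken DT40 cells expressing human TDP1 were exposed to compounds without camptothecin for a minimum 48 hr at 37 °C.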
TGFb inhibitor: qHTS for Inhibitors of TGF-b; HepG2 CAGA-GFP TGF-b/SMAD3 reporter, GFP fluorescence, 18 h; TGF-beta stimulated, 500 pg/mL final; Potency, µM (top dose mostly 46.1 µM), without a hit: at the highest dose activity, negative = inhibition, hits mostly inhibitors; AID 588855, 2011; hit rate 1.2% among 410,000; note: potency is the fitted concentration of half-maximal effect; % is set by controls: 0 for no effect and ±100 for the full control effect; nearly all actives have a fitted effect of over 65% in size
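Cell-based qHTS in HEPG2 carrying a CAGA-GFP Smad reporter; compounds added before 500 pg/mL final TGF-beta, 18 h incubation at 37 degrees C, GFP fluorescence quantified per cell by imaging cytometry.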
DT40 TDP1 CPT: qHTS for Inhibitors of human tyrosyl-DNA phosphodiesterase 1 (TDP1): qHTS in cells in presence of CPT; hit rate 12% among 420,000; Potency, µM (titrated, usually from 46.2 µM), for the others: top-dose activity change, negative = growth inhibition, most hits filed as inhibitors; chicken DT40 Tdp1-/-;hTDP1 cells + 20 nM CPT, ATP luminescence, 48 h; AID 686979, 2013; note: potency is the fitted concentration of half-maximal effect; % is set by controls: 0 for no effect and ±100 for the full control effect; nearly all actives have a fitted effect of over 55% in size
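Chicken DT40 Tdp1-/- cells complemented with human TDP1, 400 cells/well, exposed to compounds plus 20 nM camptothecin for at least 48 h at 37 C; viability read as ATP content by CellTiter-Glo luminescence.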
IL1B secr inh: qHTS for Inhibitors of Inflammasome Signaling: IL-1-beta AlphaLISA Primary Screen; THP-1 LPS/ATP IL-1B secretion, AlphaLISA, 16 h; active compounds read low; activity change, % at 57.5 µM; hit rate 4.7% among 360,000; AID 743279, 2014; in the data active = activity change below about -50%; inconclusive = mostly about -30% to -49%; note: % is set by controls: 0 for no effect and ±100 for the full control effect
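Secreted IL-1B measured by AlphaLISA bead assay after 16 h compound exposure of THP-1 cells; compounds (final up to 57.5 uM) added 1 h before LPS (250 ng/mL) and ATP (1.25 mM) stimulation; lower signal means less secretion.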
* = called active by the depositor. Unless noted, calls come from the whole dose curve; as a rule, active = well fitted curve in the direction sought with a large enough effect; inconclusive = small, poorly fitted or top-dose-only effect, or another doubt; inactive = no such curve, though single readings can be large; an effect the other way counts as inactive or inconclusive.

Cc1cccc(CSc2nc3nc(C)cc(C)n3n2)c1 was read as S-ASM inh -1%, HepG2 viability -10%, TDP1 cell noCPT -21%, TGFb inhibitor -7%, DT40 TDP1 CPT inconclusive and IL1B secr inh 0.
For COc1ccc(S(=O)(=O)Oc2ccc3c(c2)O/C(=C\c2cccnc2)C3=O)cc1 the results were S-ASM inh -14%, HepG2 viability -12%, TDP1 cell noCPT 15µM*, TGFb inhibitor -22%, DT40 TDP1 CPT inconclusive and IL1B secr inh 0.
`Cc1ccccc1CNC(=O)c1ccc(-n2c(C)cc3c2CCCC3)cc1` gave HepG2 viability -5%, TDP1 cell noCPT inconclusive, TGFb inhibitor 4% and DT40 TDP1 CPT inconclusive.
Cc1noc(C)c1COc1cccc(C(=O)N(C)Cc2cccs2)c1 was read as S-ASM inh -1%, HepG2 viability -4%, TDP1 cell noCPT -14%, TGFb inhibitor -3%, DT40 TDP1 CPT -30% and IL1B secr inh -4.
Cc1ccn2c(NCc3ccc4c(c3)OCO4)c(-c3ccc(O)cc3)nc2c1 was read as S-ASM inh 106%, HepG2 viability -5%, TDP1 cell noCPT -14%, TGFb inhibitor 3%, DT40 TDP1 CPT -12% and IL1B secr inh 13.
`COc1ccc(OC)c(S(=O)(=O)ON2C(=O)c3ccccc3C2=O)c1` gave S-ASM inh 5%, HepG2 viability -27%, TDP1 cell noCPT 1.5µM*, TGFb inhibitor inconclusive, DT40 TDP1 CPT 2.3µM* and IL1B secr inh -13.
For Cc1ccc(S(=O)(=O)N2C[C@@H]3[C@H]4CC[C@H](C4)[C@@H]3[C@@H](C)[C@@H]2c2cccn2Cc2ccccc2)cc1 the results were S-ASM inh -3%, HepG2 viability -36%, TDP1 cell noCPT inconclusive, TGFb inhibitor -16%, DT40 TDP1 CPT -15% and IL1B secr inh -9.
For COc1ccc(NC(=O)C2Cc3c(-c4ccc(Cl)cc4)ccnc3O2)cc1OC (stereo not drawn) the results were HepG2 viability -16%, TDP1 cell noCPT 18µM*, TGFb inhibitor -5%, DT40 TDP1 CPT inconclusive and IL1B secr inh -16.
For COc1ccccc1-c1c(C(F)(F)F)oc2cc(OC(=O)c3cccc([N+](=O)[O-])c3C)ccc2c1=O the results were S-ASM inh -1%, HepG2 viability 3%, TDP1 cell noCPT 23µM*, TGFb inhibitor 2%, DT40 TDP1 CPT 21µM* and IL1B secr inh 6.
For COc1ccc2c(c1OC)C(=O)OC2Nc1nc(-c2cc3cc(Br)ccc3oc2=O)cs1 (stereo not drawn) the results were S-ASM inh -2%, HepG2 viability -33%, TDP1 cell noCPT inconclusive, TGFb inhibitor -15%, DT40 TDP1 CPT inconclusive and IL1B secr inh -56*.
Screening O=C(CSc1nnc2ccc(-c3ccccn3)nn12)N1CCCC1 returned S-ASM inh -2%, HepG2 viability 0%, TDP1 cell noCPT 21%, TGFb inhibitor inconclusive, DT40 TDP1 CPT 0% and IL1B secr inh 0.
`CCCCNc1c(-c2ccc(-c3ccc(OC)cc3)c(OC)c2)nc2ccccn12` gave S-ASM inh inactive, HepG2 viability -73%, TDP1 cell noCPT 13µM*, TGFb inhibitor inconclusive, DT40 TDP1 CPT 18µM* and IL1B secr inh -75*.
